# Only some compounds are listed: those with a hit (about 3.6% of all), similar ones and a draw of the others.
# Pf apPOL block = Pf-apPOL inhibitors, biochemical, fluorescence | Plasmodium falciparum apicoplast DNA polymerase (apPOL) | Recombinant Pf-apPOL, molecular beacon fluorescence, 1.5 h | inhibition, % at 10 µM | actives 0.25% (n = 210,000) | AID 1794808, 2022
# mHTT-CaM PPI inh = mutant huntingtin-calmodulin interaction inhibitors – biochemical, AlphaScreen, primary screen; AID 1671202, 2021; inhibition, % at 15 µM; actives 3.6% (n = 190,000); AlphaScreen His-mHTT/GST-CaM binding, luminescence
# A number is an active result; 0 = inactive; - = no result given. Rule as the data show it: active = inhibition above about 50%; inactive = the rest.
SMILES,Pf apPOL block,mHTT-CaM PPI inh
Cc1nc2c(C(=O)NCCc3ccccc3)c[nH]n2c(=O)c1Cc1ccc(Cl)cc1,0,68
CC(=O)NC(c1ccc(Cl)cc1)c1cc([N+](=O)[O-])c2cccnc2c1O (centres undefined),0,100
O=C1OC(c2cncc(Br)c2)=N/C1=C/c1ccc2c(c1)OCO2,0,0
Cc1cccc(CC(=O)N2CCCC(OCc3nc(C4CC4)no3)C2)c1 (centres undefined),0,0
Cc1cccc(-c2cc3n(n2)CCCN(C(=O)CCCc2ccccc2)C3)c1,0,56
CCOc1cc(C(c2c(C)[nH][nH]c2=O)c2c(C)[nH][nH]c2=O)ccc1O,0,0
Cc1cc(C)c(NC(=O)c2ccccc2)c(C)c1,0,0
C=Cc1ccc(Cn2ccn(-c3ccc(Br)cc3)c(=O)c2=O)cc1,0,0
COc1ccc(-c2c3c(=O)n(C)c(=O)n(C)c3cn2-c2ccccc2N)cc1,0,0
COc1ccc2[nH]c(C(=O)NC3CC3)cc2c1,0,0
O=C(CCN1CCN(C2c3ccccc3-c3ccccc32)CC1)Nc1cccc(C(F)(F)F)c1,0,69
Cc1ccc(C(=O)NCCc2cn(C)c3ncccc23)c(C)c1,0,0
O=C1C(C=NCCc2ccccc2)=C(O)c2ccccc21,0,0
Cc1ccc(CN2CCCn3nc(C(=O)NCc4ccccc4C)cc3C2=O)cc1,0,0
CCOc1cc(/C=C2\C(=O)ON=C2C)cc(Cl)c1OCc1ccc(F)cc1,0,93.0
CCOc1ccc(C(c2c(C)[nH][nH]c2=O)c2c(C)[nH][nH]c2=O)cc1,0,0
CC(C)(C)c1ccccc1OCCCCSC#N,0,0
N#Cc1cccc(CN2CCCC(c3nncn3-c3ccccc3)C2)c1 (centres undefined),0,0
CC(C)c1nnc2n1CCN(C(=O)c1n[nH]c3ccccc13)C2,0,0
COc1ccc(-c2[nH]ncc2CN2CCCC2c2cc(C)on2)cc1 (centres undefined),0,0
COc1ccccc1-c1noc(C2CCCN2C(=O)Nc2cc(C)cc(C)c2)n1 (centres undefined),0,0
Cc1ccc(N(CC(=O)N2CCC(C(N)=O)CC2)S(C)(=O)=O)cc1,0,0
Cc1ccccc1CCNC(=O)c1ccc2c(c1)nc1n2CCCC1,0,0
COc1cc(C=C2Oc3cc(OS(=O)(=O)c4ccc(F)cc4)ccc3C2=O)cc(OC)c1OC,0,0
O=C1/C(=C/c2c[nH]c3ccccc23)CC/C1=C\c1c[nH]c2ccccc12,0,98
SMILES,Pf apPOL block,mHTT-CaM PPI inh
COc1cccc(C2=NC(C)(C)NC(c3cc(Cl)ccc3O)C2)c1 (centres undefined),0,100.0
Cc1ccc(S(=O)(=O)N=Cc2ccc(F)cc2)cc1,0,0
O=C(c1ccc([N+](=O)[O-])cc1Cl)N1CCc2ccccc21,0,0
COc1ccccc1C(=O)Nc1ccc2nn(-c3ccccc3)nc2c1,0,0
Cc1ccc(I)cc1S(=O)(=O)n1nnc2ccccc21,0,0
COCCn1cc2c3c(cccc31)CN(C(=O)Nc1ccccc1C)CC2,0,0
CCCOc1ccc(N2CC(C(=O)Nc3cccc([N+](=O)[O-])c3)CC2=O)cc1 (centres undefined),0,0
Cc1cccc(C)c1NC(=O)C1(NC(=O)c2ccn[nH]2)CCCCC1,0,0
O=C(Nc1nnc(C2CC(=O)N(c3ccccc3)C2)o1)c1ccc(Br)cc1 (centres undefined),0,0
CCCC(=O)Nc1nnc(C2CC(=O)N(c3ccc(OCC)cc3)C2)o1 (centres undefined),0,0
CC(C)(C)C(O)CCNC(=O)C(=O)NCCC1=CCCCC1 (centres undefined),0,0
CN(CC(=O)N1N=C(c2ccccc2Cl)CC1c1ccc(F)cc1)C(=O)C1CC1 (centres undefined),0,0
NS(=O)(=O)c1ccc(N2CCOCC2)c([N+](=O)[O-])c1,0,-
Cc1ccc(CN2CCc3c(cc(C(=O)NCc4ccco4)n3C)C2)cc1,0,62
O=C(COc1ccc(Cl)cc1Cl)Nc1nnc(COc2ccccc2)o1,0,97
Nc1ncnc(Nc2ccccc2N=Cc2ccccc2O)c1[N+](=O)[O-],0,0
COc1ccc(NC(=O)CN2CCC(C(=O)NCc3cccnc3)CC2)c(OC)c1,0,0
CC(C)c1nc2c(c(=O)n1CC(=O)Nc1cccc(F)c1)CCN(Cc1ccccc1)C2,0,84
Cn1cc2c3c(cccc31)CN(C(=O)NCc1ccco1)CC2,0,0
COc1ccc(NC(=O)c2c(NC(=O)CNCc3ccco3)sc3c2CCC3)cc1,0,0
CSc1ccc(C2Nc3ccccc3C(=O)N2c2ccc(C)cc2)cc1 (centres undefined),0,0
CCCCOc1cccc(C(=O)Nc2nnc(-c3ccco3)o2)c1,0,60.0
CCOc1ccccc1NS(=O)(=O)c1ccc2[nH]c3c(c2c1)CCCC3,0,0
Nc1ccc(-c2ccc(S(=O)(=O)c3cccc(N)c3)cc2N)cc1,0,69
O=[N+]([O-])c1cc2c(cc1CN1CCN(c3ccc(F)cc3)CC1)OCO2,0,0
SMILES,Pf apPOL block,mHTT-CaM PPI inh
COc1nccc(N2CCC(CC(=O)NCc3cc(F)cc(F)c3)CC2)n1,0,0
N#Cc1ccc(C(=O)N2CCCC(c3cc(-c4ccccc4)n[nH]3)C2)cc1 (centres undefined),0,0
Cc1ccc(C(=O)N2CCN(c3nc(CN4CCCC4)cs3)CC2)cc1C,0,69
CCOC(=O)CNC(=O)N1CCC2(CC1)Nc1ccccc1-n1cccc12,0,56
Cc1cc(C)cc(C(=O)N2CCC(n3c(-c4ccco4)nc4cccnc43)C2)c1 (centres undefined),0,0
CSc1nc2c(c(Nc3ccc(N(C)C)cc3)n1)CCC2,0,57
COc1ccc(-c2c(C#N)c(N)n3c(nc4ccccc43)c2C#N)cc1,0,94
CC1CCN(CC(=O)N2N=C(c3ccc(F)cc3)CC2c2cccn2C)CC1 (centres undefined),0,51.8
CC(C)NC(=O)c1cn2ccnc(-c3ccccc3)c2n1,0,0
COc1ccccc1C1N(c2ccc(Cl)c(Cl)c2)C(=O)C2CCCN21 (centres undefined),0,100.1
COc1ccc(C=C2Oc3cc(OCC(C)=O)ccc3C2=O)cc1OC,0,0
COc1cccc(-c2nc(C3CCN(C(=O)C4COc5ccccc5O4)CC3)no2)c1 (centres undefined),0,87

# Screening data from PubChem.
